Assay outcomes as filed in PubChem BioAssay.
A selection: hits, their analogues and other compounds. The true share with any hit is near 6.8%.
PMK inhibit – S. pneumoniae PMK inhibitors, primary screen, biochemical, mevalonate pathway, pilot trial included | purified PMK, PK/LDH-coupled NADH absorbance 340 nm | phosphomevalonate kinase (Streptococcus pneumoniae D39) | 65,000 compounds, 0.49% hits | inhibition, % at 10 µM;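 active = top-ranked compounds by inhibition in the single 10 µM screen, taking a fixed number of the strongest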
Autofluor 339 – intrinsic fluorescence of library compounds, ex339/em460 – biochemical, MLSMR library, data from DPM-DC assay, artefact control, profiling panel | 65,000 compounds, 5.5% hits | compound autofluorescence, ex339/em460 nm, NADH buffer; hits give high values; 1 = no-compound wells, NADH background | fluorescence fold increase at 10 µM | AID 709, 2007;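 active = at 10 µM, mean starting fluorescence two-fold or more over control wells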;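 note: signal is the first read of a kinetic run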
NADH enzymes – inhibitors of PK/LDH coupling enzymes, profiling panel, artefact control, biochemical, MLSMR library. coupled PK/LDH NADH assays, four targets. IC50, µM (series often up to 10 µM). 65,000 compounds, 0.02% hits. AID 774, 2007;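 active = single-dose screening hits from any of four coupled enzyme assays that gave an IC50 when retested across doses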;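 note: the DPM-DC format reads NADH fluorescence rather than 340 nm absorbance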
Spn DPM-DC inh – S. pneumoniae DPM-DC inhibitors, primary screen, biochemical, PK/LDH-coupled NADH fluorescence | diphosphomevalonate decarboxylase (Streptococcus pneumoniae D39) | purified DPM-DC | calls only at 10 µM | 65,000 compounds, 0.49% hits;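 active = the 320 compounds with the highest percent inhibition in the single-dose primary screen, excluding strongly autofluorescent ones, cut at about 32% in these data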;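 note: kinetic rate of NADH fluorescence loss reporting ADP formed by the decarboxylase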
A340 absorber – compound light absorbance at 340 nm, profiling panel, artefact control, biochemical, MLSMR library, data from PS, PMK, MK assays | compound absorbance at 340 nm, fold over control | AID 708, 2007 | fold change at 10 µM | 65,000 tested, under 10 active;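 active = at 10 µM dose, initial 340 nm absorbance at least 2 fold that of control wells; inactive = change under 2 fold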;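 note: initial absorbance extrapolated from kinetic A340 decline of NADH oxidation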
Spn MK inh – S. pneumoniae MK inhibitors, primary screen, biochemical, PK/LDH-coupled NADH absorbance; purified MK, PK/LDH-coupled NADH absorbance 340 nm; 65,000 compounds, 0.48% hits; mevalonate kinase [Streptococcus pneumoniae D39]; inhibition, % at 10 µM;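 active = ranked among the strongest by inhibition in the single 10 µM screen, a fixed top-ranked set picked for dose follow-up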
Large screens that a line does not name were inactive; [ ] = dose if it differs, or a comment.

c1nc(N2CCOCC2)c2sc3nc(N4CCOCC4)c4c(c3c2n1)CCCC4	none
CC(C(=O)NC1CCCC1)N(Cc1ccco1)C(=O)c1snc(C(=O)NC2CCCC2)c1N (stereo not given)	Autofluor 339 2.36
OC1(c2cccc(C(F)(F)F)c2)CCN(c2ncnc3c2[nH]c2ccc(F)cc23)CC1	Autofluor 339 2.5
CCOc1ccccc1-c1nc(SCC(=O)O)n[nH]1	none
OC1(CN2CCOCC2)C2CN3CCN(C2)CC1(c1ccccc1)C3 (stereo not given)	PMK inhibit 28.0
Cc1ccc2[nH]c(=O)c(CN(Cc3cccnc3)Cc3nnnn3CCN3CCOCC3)cc2c1	none
N=c1c(C(=O)NC2CCCC2)cc2c(=O)n3ccccc3nc2n1C1CCCC1	Autofluor 339 5.21 (not shown: Spn DPM-DC inh)
N=c1cc(C2(O)CCCCC2)n2c(nc3ccccc32)s1	none
COc1cccc2c1OC1(C)CC2NC(=O)N1c1cccc(C(=O)Nc2ccc3c(c2)OCCO3)c1 (stereo not given)	none
c1ccc(Cc2nnc3sc(-c4ccc5c(c4)OCO5)nn23)cc1	Autofluor 339 3.54 (not shown: Spn DPM-DC inh)
Cc1ccn2cc(-c3ccc(S(=O)(=O)N4CCOCC4)cc3)nc2c1	Autofluor 339 2.2 (not shown: Spn DPM-DC inh)
Cc1cc(C)c2[nH]c(=O)c(C(c3nnnn3C(C)(C)C)N3CCN(C(=O)c4ccco4)CC3)cc2c1 (stereo not given)	Autofluor 339 2.41
CC(=O)c1ccc(N2CCN(C(=O)CCS(=O)(=O)c3ccc(C)cc3)CC2)cc1	none
Cc1nn(-c2ccccc2)c2nc(-c3ccncc3)cc(C(=O)NCc3ccco3)c12	none
CCOC(=O)c1c(NC(=O)c2ccc(Br)o2)sc(C)c1CC	Autofluor 339 2.1 (not shown: Spn DPM-DC inh)
CNC(=O)C1CC(=O)N(Cc2ccc3c(c2)OCO3)C(=Nc2ccc(OC)cc2)S1 (stereo not given)	PMK inhibit 27.0
CCN(CC)S(=O)(=O)c1ccc(C(=O)OCC(=O)N2CCN(C(=O)c3ccco3)CC2)cc1	Spn MK inh 48
Brc1ccccc1Cn1c(-c2cncs2)nc2ccccc21	none
O=C(Nc1ccc2oc(-c3ccncc3)nc2c1)c1cccs1	none (not shown: Spn DPM-DC inh)
CCOC(=O)COc1ccc2c(c1)C(=O)CC(C)(c1cccnc1)O2 (stereo not given)	Autofluor 339 4.8 (not shown: Spn DPM-DC inh)
CN1CCc2c(sc3c2c(=O)n(-c2ccccc2)c2nnc(SCc4ccccc4)n32)C1	none
O=C(NCC1CCCO1)c1ccccn1 (stereo not given)	none
Fc1cccc(Nc2ncnc3c2cnn3-c2ccccc2)c1	none
Cc1ccc(-c2noc(-c3cccs3)n2)cc1	none
COc1ccc2[nH]c(=O)c(C(c3nnnn3CC3CCCO3)N3CCc4ccccc4C3)cc2c1 (stereo not given)	Autofluor 339 3
COc1ccc(Cl)cc1NC(=O)CSc1nnc(Cc2cccn2C)n1-c1ccc(F)cc1	none
Cc1coc2c(C)c3oc(=O)c4c(c3cc12)CCC4	none
CCc1ccccc1NC(=O)c1cnc2scc(C)n2c1=O	none
CCCn1c(-c2ccccc2)nc2c(=O)n(C)c(=O)[nH]c21	Autofluor 339 2.2 (not shown: Spn DPM-DC inh)
CCOC(=O)c1cc2c(=O)n3cccc(C)c3nc2n(CCCOC)c1=NC(=O)c1cccnc1	PMK inhibit 29, Autofluor 339 2.3, NADH enzymes 14µM[fluoresces] (not shown: Spn DPM-DC inh)
CN(Cc1ccccc1)c1oc(-c2ccco2)nc1C#N	Autofluor 339 3.9 (not shown: Spn DPM-DC inh)
CCOCCCNC(=O)c1ccc(CS(=O)(=O)Cc2ccc(C)cc2)o1	none
CCOC(=O)Cn1c2ccccc2c2nc3ccccc3nc21	Autofluor 339 2.9
CCCn1c(SCc2cc(=O)oc3ccc4ccccc4c23)n[nH]c1=O	Autofluor 339 2.07 (not shown: Spn DPM-DC inh)
CCOC(=O)c1c(NC(=O)c2cccs2)sc(C)c1CC	Autofluor 339 2.2 (not shown: Spn DPM-DC inh)
C=CCn1cnc2c(c1=O)c1nc3ccccc3nc1n2/N=C/c1ccccn1	Autofluor 339 2.5
COc1ccc2cc3cc(C(=O)NCC4CCCO4)oc3nc2c1 (stereo not given)	Autofluor 339 3.46 (not shown: Spn DPM-DC inh)
COc1ccccc1OCC(=O)NC1CCCCCC1	none
COc1ccc(C(=O)Nn2cc3c(c2-c2ccccc2)c(=O)n(C)c(=O)n3C)cc1	none
CCC(=O)c1cc2c(cc1NC(=O)C(C)C)OCCO2	Autofluor 339 2.06
CCOC(=O)N1CCN(c2nc(-c3cccc(OC)c3)cc(C(F)(F)F)n2)CC1	none
CC(=O)NC(CCS(C)(=O)=O)C(=O)Nc1c(C)cccc1C (stereo not given)	Spn MK inh 47
O=C(O)c1c(F)c(F)cc2ccccc12	none
CCOC(=O)C1CCCN(C(=O)c2cc3ncc(Br)cn3n2)C1 (stereo not given)	none
CN1CCc2c(n(CC(O)CN3C(=O)c4ccccc4S3(=O)=O)c3ccccc23)C1=O (stereo not given)	none
CN(C)C(CNc1nnnn1-c1ccccc1)c1ccco1 (stereo not given)	none
COc1cccc(N2CCN(c3ncnc4c3[nH]c3ccccc34)CC2C)c1 (stereo not given)	none
Cc1cc(C)n2cc(CSc3nnnn3C)nc2n1	Autofluor 339 2.6 (not shown: Spn DPM-DC inh)
CCCn1c(=O)n(C)c(=O)c2c3oc(=O)c(NC(=O)c4ccc(F)cc4)cc3[nH]c21	none
CCN(CC)c1ccc(/C=N/n2nnnc2N)c(O)c1	none
COc1cccc(OC)c1OCCCCN1CCCC1	Spn MK inh 52
CCOC(=O)CNc1c(-c2ccc(O)cc2)nc2ccccn12	Autofluor 339 3.7 (not shown: Spn DPM-DC inh)
CCN(c1ccccc1)c1cc(C)nc2nc(C)nn12	none
CCC(C(=O)Nc1ccccc1OC)n1c(C(=O)OC)cc2ccsc21 (stereo not given)	none
COc1ccc(N2CCN(C(=O)c3cn(C4CCCC4)c(=O)c4c3c3ccccc3n4C)CC2)cc1	none
Cc1nn(Cc2ccccc2Cl)c2sc(C(=O)NCCCn3ccnc3)cc12	none
COC(=O)Cn1ncc2c(C)n(Cc3ccccc3)c(C)c2c1=O	none
Cn1c(=O)[nH]c(=O)c2c1nc(NC1CCCCC1)n2CCO	none
O=C(O)CCc1ccc(-c2cccs2)n1CC1CCCO1 (stereo not given)	Autofluor 339 2.98
CC(C)Nc1nc(NC(C)C)nc(C(N)=O)n1	none
COc1cc2cc(C(c3nnnn3C3CCCC3)N3CCCCC3)c(=O)[nH]c2cc1OC (stereo not given)	Autofluor 339 3.54 (not shown: Spn DPM-DC inh)
CCOC(=O)c1sc(C(=O)OCC)c(OCCO)c1OCCO	none
CC1=CC(C)(C)Nc2cc(C)c(C)cc21	Autofluor 339 2.7
Cc1ccc2c(n1)sc1c(N)ncnc12	Autofluor 339 2.14
O=C(CCc1nc(-c2ccccc2F)no1)NCCc1ccccc1Cl	none
Nc1ccc(-c2nc3c(Cl)c(N)ccc3[nH]2)cc1	Autofluor 339 3.6 (not shown: Spn DPM-DC inh)
CCCC(=O)Nc1cccc(-c2nc3ccccc3o2)c1	none
